# Test results reported in PubChem BioAssay (NCATS).
# Records with an inconclusive call do not appear. Activity calls are given as the source filed them. Calls follow the shape of the dose curve; as a rule, active = well fitted cell-killing curve with a large enough effect; inconclusive = small, poorly fitted or top-dose-only effect; inactive = flat fitted curve, though single readings scatter.
# Experiment: Cell Viability - LYMP2-012 (AID 982);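 also: cellular ATP by luciferase luminescence where a drop means cytotoxicity; cells exposed to compound for one day before reading; 0% = DMSO only and full loss = 92 µM tetraoctylammonium bromide; nearly all actives have a fitted effect of over 55% in size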
# Conditions: LYMP2-012 lymphoblastoid cell viability qHTS; series mostly up to 92.2 µM; activity change, negative = cytotoxicity: at the top concentration
# Description: NIH Chemical Genomics Center [NCGC]
# NIH Molecular Libraries Screening Centers Network [MLSCN]
# National Institutes of Environmental Health Sciences [NIEHS]
# National Toxicology Program [NTP]
# We have developed a 1536-well cell-based assay for quantitative high throughput screening (qHTS) against a number of cell lines to determine in vitro cytotoxicity of small molecules. This particular assay uses a human lymphoblastoid cell line (LYMP2-012) purchased from Coriell Institute for Medical Research.
# NCGC Assay Protocol Summary:
# The CellTiter-Glo luminescent cell viability assay (Promega) is a homogeneous method to measure the number of viable cells in culture. The end point readout of this assay is based on quantitation of intracellular ATP, an indicator of metabolic activity, using the luciferase reaction. Luciferase catalyzes the oxidation of beetle Luciferin to oxyluciferin and light in the presence of ATP. The luminescent signal is proportional to amount of ATP present.
# Using the CellTiter-Glo luminescent cell viability assay, the amount of cellular ATP was measured in the lymphoblastoid cell line with complete culture medium following compound treatment for 24 hours. The assay was performed in opaque white Kalypsys 1536-well plates. In the screen, tetraoctylammonium bromide was used as positive control. Library compounds were measured for their ability to cause acute toxicity in the cell line, as reflected by a decrease in intracellular ATP levels, in a concentration-dependent manner. […] AC50 values were determined from concentration-response data modeled with the standard Hill equation.
# qHTS protocol for CellTiter Glo lymphoblastoid cellular assay
# [Step] [Parameter] [Value] [Description]
# 1. Reagent; 5 uL; 2500 lymphoblastoid cells/well
# 2. Time; 5 hr; 37 C incubation
# 4. Controls; 23 nL; Tetraoctylammonium bromide 6.4pM to 92 uM
# 5. Time; 24 hr; 37 C incubation
# 6. Reagent; 5 uL; CellTiter Glo reagent
# 7. Time; 30 min; Room Temperature
# 8. Detection; Luminescence; Viewlux plate reader
# Keywords: cell viability, cytotoxicity, lymphoblastoid cell line, luminescence, NTPHTS, NTPHTS_NCGC, NIEHS, DSSTox, MLSMR, MLSCN, NIH Roadmap, qHTS, NCGC
row,SMILES,"activity change, negative = cytotoxicity"
1,Clc1ccc(Cl)c(Cl)c1Cl,-1.8% (inactive)
2,CCCCC(C=O)CC (stereo not given),10.8% (inactive)
3,CO[Si](CCCNCCC[Si](OC)(OC)OC)(OC)OC,-22.6% (inactive)
4,O=Cc1cccc(Br)c1,12.8% (inactive)
5,CC(C)CCOC(=O)/C=C/c1ccccc1,1.2% (inactive)
6,CC(=O)Nc1ccc(C)cc1,2.73% (inactive)
7,c1ccsc1,15.4% (inactive)
8,CC(C=O)Cc1ccc(C(C)(C)C)cc1 (stereo not given),6.85% (inactive)
9,C=C(C)C(=O)OC,1.48% (inactive)
10,N#CC1(O)CCCCC1,-2.59% (inactive)
11,Cc1ccc2c(c1[N+](=O)[O-])C(=O)c1ccccc1C2=O,-1.36% (inactive)
12,CCC1CO1 (stereo not given),3.95% (inactive)
13,Cc1ccc(C)o1,6.65% (inactive)
14,Cc1ccc(C)c(O)c1,1.83% (inactive)
15,OCCO,-4.42% (inactive)
16,Cc1cccc(Br)c1,-5.98% (inactive)
17,Nc1ccccc1S(=O)(=O)O,1.71% (inactive)
18,O=C(O)c1cccc([N+](=O)[O-])c1,-0.96% (inactive)
19,Oc1c(Cl)ccc(Cl)c1Cl,-0.608% (inactive)
20,CCCC(Cl)CCCC(Cl)CCC(Cl)CCC(Cl)CCC(Cl)CCCC(Cl)CCC (stereo not given),-12.2% (inactive)

row,SMILES,"activity change, negative = cytotoxicity"
1,O=[N+]([O-])c1ccc(NCCO)c(OCCO)c1,-4.82% (inactive)
2,O=C(O)c1ccc(Cl)cc1Cl,3.57% (inactive)
3,Cc1cc(C(=O)O)ccc1[N+](=O)[O-],-3.7% (inactive)
4,CSc1ccc(C=O)cc1,4.19% (inactive)
5,Nc1cccc(O)c1,-2.2% (inactive)
6,CC(=O)OCc1ccco1,5.05% (inactive)
7,CC(=C/C=C/C(C)=C/C=C/C=C(C)/C=C/C=C(C)/C=C/C(=O)O)/C=C/C(=O)O,-5.61% (inactive)
8,CC(=O)C1(C)CC2=C(CCCC2(C)C)CC1C (stereo not given),-2.21% (inactive)
9,Cc1cc(C)cc(N)c1,-10.1% (inactive)
10,NC=O,3.28% (inactive)
11,Cc1ccc2ncccc2c1,-0.273% (inactive)
12,Nc1cc([N+](=O)[O-])ccc1C(=O)O,3.23% (inactive)
13,[O-]/[N+](=N\O)c1ccccc1,-5.95% (inactive)
14,CCCCCCO,-6.22% (inactive)
15,CCOCC(=O)O,2.01% (inactive)
16,Nc1cccc(N)c1,-0.416% (inactive)
17,S=C([S-])NCCNC(=S)[S-].[Zn+2],-3.47% (inactive)
18,O=C(Cl)c1cccc([N+](=O)[O-])c1,-9.04% (inactive)
19,Cc1ccc2cccnc2c1,-10.3% (inactive)
20,Cc1ccc(C)c([N+](=O)[O-])c1,5.63% (inactive)
